Data on 8 compounds can be found in PubChem BioAssay (EPA / NIEHS).

Records with an inconclusive call do not appear. Some compounds were tested as several samples or in several runs, with calls that do not always agree. Activity calls are given as the source filed them. The calls were made as follows, unless noted: active = hit-call score of the fitted dose curve at least 0.9, where 1 is the maximum; inactive = score below 0.9.

The target in assay [1] is human Thyroid Receptor alpha (THRa1), THRA (gene 7067) (UniProt P10827). Nature of the assay: ATG_THRa1_TRANS: Attagene TRANS-FACTORIAL HepG2 Assay for human Thyroid Receptor alpha (THRa1) (AID 2283014; active = hit-call score of the fitted dose curve at least 0.9, where 1 is the maximum). The method, boiled down: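 HepG2 cells transiently transfected with chimeric NR-Gal4 and GAL4-UAS reporter units, dosed 24 h. Reporter mRNA quantified by RT-PCR, fluorescent labeling, HpaI digestion and capillary electrophoresis; gain-of-signal fit versus DMSO.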
Sequence of human Thyroid Receptor alpha (THRa1), THRA (gene 7067) (P10827 whole entry, looked up, the tested form may be a part): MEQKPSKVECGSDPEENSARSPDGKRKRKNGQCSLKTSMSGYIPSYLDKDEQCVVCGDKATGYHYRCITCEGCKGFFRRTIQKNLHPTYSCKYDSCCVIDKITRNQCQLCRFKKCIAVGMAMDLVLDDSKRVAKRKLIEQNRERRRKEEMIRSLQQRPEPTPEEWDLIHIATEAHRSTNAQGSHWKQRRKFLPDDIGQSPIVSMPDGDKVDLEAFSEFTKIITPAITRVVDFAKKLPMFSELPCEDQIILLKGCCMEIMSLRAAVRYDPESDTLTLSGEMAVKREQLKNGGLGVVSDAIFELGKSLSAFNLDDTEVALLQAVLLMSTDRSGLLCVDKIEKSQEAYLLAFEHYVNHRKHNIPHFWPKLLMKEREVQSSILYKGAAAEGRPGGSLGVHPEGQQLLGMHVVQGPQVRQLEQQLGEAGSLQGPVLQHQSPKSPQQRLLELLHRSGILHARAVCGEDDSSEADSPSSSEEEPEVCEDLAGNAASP

Read-out in assay [2]: E-selectin (Homo sapiens) (UniProt P16581)
Nature of the assay: BSK_3C_Eselectin: BioMAP Diversity Plus: 3C Assay for Eselectin Biomarker Activity (AID 2283015).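 As to outcome: cell surface E-selectin protein quantified by ELISA 24 h after dosing.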 To be noted: primary human endothelial cells (HUVEC); actives raise or lower the signal. The method, boiled down:
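Primary human umbilical vein endothelial cells (3C system), read 24 h after compound addition; E-selectin measured by ELISA. Bidirectional curve fitting against DMSO baseline; cytotoxicity by parallel SRB total-protein staining.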

Read-out in assay [3]: Interleukin-1 alpha (IL1a), IL1A (gene 3552)
Nature of the assay: BSK_BE3C_IL1a: BioMAP Diversity Plus: BE3C Assay for Interleukin-1 alpha (IL1a) Biomarker Activity (AID 2283016). The conditions noted are these: primary human bronchial epithelial cells; actives raise or lower the signal. The method, boiled down:
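BE3C primary human bronchial epithelium; cpd 24 h; IL-1a by ELISA; bidirectional fit vs DMSO; parallel SRB (0.1% SRB, 10% TCA fix, 560 nm) for cytotoxicity.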

Read-out in assay [4]: Monocyte Chemoattractant Protein-1 (MCP1), CCL2 (gene 6347)
The experiment in a line: BSK_3C_MCP1: BioMAP Diversity Plus: 3C Assay for Monocyte Chemoattractant Protein-1 (MCP1) Biomarker Activity (AID 2283017). To be noted: primary human endothelial cells (HUVEC); actives raise or lower the signal. The method, boiled down: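 Human umbilical vein endothelial cells (3C system) exposed to chemicals for 24 h; MCP-1 quantified by ELISA against the DMSO baseline with bidirectional fitting, and parallel SRB staining used to assess cytotoxicity.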

Read-out in assay [5]: Monocyte Chemoattractant Protein-1 (MCP1), CCL2 (gene 6347)
Nature of the assay: BSK_4H_MCP1: BioMAP Diversity Plus: 4H Assay for Monocyte Chemoattractant Protein-1 (MCP1) Biomarker Activity (AID 2283018). The conditions noted are these: primary human endothelial cells (HUVEC); actives raise or lower the signal. The method, boiled down: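 ELISA read-out of MCP-1 from human vascular endothelial primary cells taken at 24 hours after compound exposure. Activity was fitted in both directions relative to DMSO, which served as negative control.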

Read-out in assay [6]: Human Leukocyte Antigen - DR isotype (HLADR), HLA-DRA (gene 3122)
The experiment in a line: BSK_3C_HLADR: BioMAP Diversity Plus: 3C Assay for Human Leukocyte Antigen - DR isotype (HLADR) Biomarker Activity (AID 2283019). The conditions noted are these: primary human endothelial cells (HUVEC); actives raise or lower the signal. The method, boiled down: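 HUVEC monoculture, HLA-DR measured by ELISA 24 h after chemical dosing. Fitted bidirectionally against DMSO baseline; parallel SRB staining assessed cytotoxicity, with 3C proliferation read by SRB at 48 h.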

Read-out in assay [7]: Interleukin-8 (IL8), CXCL8 (gene 3576)
The experiment in a line: BSK_3C_IL8: BioMAP Diversity Plus: 3C Assay for Interleukin-8 (IL8) Biomarker Activity (AID 2283020). To be noted: primary human endothelial cells (HUVEC); actives raise or lower the signal. The method, boiled down:
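ELISA read-out of IL-8 from human umbilical vein endothelium, measured 24 h after chemical dosing. Activity is expressed relative to DMSO negative control, with both increases and decreases fitted.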

Read-out in assay [8]: Monokine induced gamma interferon (MIG), CXCL9 (gene 4283)
Nature of the assay: BSK_3C_MIG: BioMAP Diversity Plus: 3C Assay for Monokine induced gamma interferon (MIG) Biomarker Activity (AID 2283021). To be noted: primary human endothelial cells (HUVEC); actives raise or lower the signal. The method, boiled down: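 Read-out is ELISA detection of MIG on human umbilical vein endothelial cells, taken 24 h after dosing. Gain or loss of signal was scored relative to DMSO controls using bidirectional curve fitting.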

The target in assay [9] is human Vitamin D Receptor (VDR), VDR (gene 7421) (UniProt P11473). The experiment in a line: ATG_VDR_TRANS: Attagene TRANS-FACTORIAL HepG2 Assay for human Vitamin D Receptor (VDR) (AID 2283022; active = hit-call score of the fitted dose curve at least 0.9, where 1 is the maximum). The method, boiled down:
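HepG2 cells were transiently transfected with GAL4-UAS reporter units and a chimeric VDR-Gal4 construct, then dosed for 24 hours. Reporter mRNA was quantified by RT-PCR, fluorescent labeling, HpaI digestion and capillary electrophoresis; gain of signal analysed vs DMSO.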

Read-out in assay [10]: Matrix Metallopeptidase 1 (MMP1), MMP1 (gene 4312)
Nature of the assay: BSK_BE3C_MMP1: BioMAP Diversity Plus: BE3C Assay for Matrix Metallopeptidase 1 (MMP1) Biomarker Activity (AID 2283024). To be noted: primary human bronchial epithelial cells; actives raise or lower the signal. The method, boiled down:
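Human bronchial epithelial cells (BE3C system) exposed to compound for 24 h; MMP1 then quantified by ELISA. Activity was fitted in both directions relative to DMSO.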

Assay [11] in a line: BSK_3C_Vis: BioMAP Diversity Plus: 3C Assay for Morphology Visualization (AID 2283025).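 Also: fitted both ways so gain or loss versus DMSO counts.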 To be noted: primary human endothelial cells (HUVEC). The method, boiled down:
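Chemicals were added to primary human umbilical vein endothelium, cells were incubated 24 h, and morphology was then visualized by light microscopy. Gain or loss of signal was fitted bidirectionally relative to DMSO.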

Read-out in assay [12]: Pselectin, SELP (gene 6403)
The experiment in a line: BSK_4H_Pselectin: BioMAP Diversity Plus: 4H Assay for Pselectin Biomarker Activity (AID 2283026). To be noted: primary human endothelial cells (HUVEC); actives raise or lower the signal. The method, boiled down:
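ELISA read-out of P-selectin on human umbilical vein endothelium after 24 h of dosing. Values derive from bidirectional fitting relative to DMSO. Parallel SRB protein staining flagged overt cytotoxicity.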

Assay [13] is described as follows: BSK_BE3C_SRB: Viability Assessment in the BioMAP Diversity Plus: BE3C Assay (AID 2283028). To be noted: primary human bronchial epithelial cells. The method, boiled down: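 Human bronchial epithelial primary cells in confluent culture, 24 h after chemical dosing; total protein by 0.1% SRB staining after 10% TCA fixation, read at 560 nm. Bidirectional fitting versus DMSO baseline.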

Read-out in assay [14]: Thrombomodulin, THBD (gene 7056)
The experiment in a line: BSK_3C_Thrombomodulin: BioMAP Diversity Plus: 3C Assay for Thrombomodulin Biomarker Activity (AID 2283029). The conditions noted are these: primary human endothelial cells (HUVEC); actives raise or lower the signal. The method, boiled down: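 Read-out is ELISA of thrombomodulin on human umbilical vein endothelium 24 h after chemical dosing. Gain or loss of signal is scored relative to DMSO. Overt cytotoxicity is checked in parallel cultures by sulforhodamine B staining.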

Read-out in assay [15]: Urokinase-type plasminogen activator receptor (uPAR), PLAUR (gene 5329)
The experiment in a line: BSK_4H_uPAR: BioMAP Diversity Plus: 4H Assay for Urokinase-type plasminogen activator receptor (uPAR) Biomarker Activity (AID 2283030). The conditions noted are these: primary human endothelial cells (HUVEC); actives raise or lower the signal. The method, boiled down:
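Human umbilical vein endothelial cells in the 4H system, 24 h after chemical dosing. Cell-surface uPAR measured by ELISA, fitted in both directions versus DMSO; cytotoxicity checked by SRB total protein in parallel cultures.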

Read-out in assay [16]: Vascular endothelial growth factor receptor 2 (Homo sapiens) (UniProt P35968)
The experiment in a line: BSK_4H_VEGFRII: BioMAP Diversity Plus: 4H Assay for Vascular endothelial growth factor receptor 2 (VEGFR2) Biomarker Activity (AID 2283031). To be noted: primary human endothelial cells (HUVEC); actives raise or lower the signal. The method, boiled down:
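Primary human umbilical vein endothelial cells (4H system), 24 h exposure; cell-surface VEGFR2 measured by ELISA. Bidirectional fitting versus DMSO; cytotoxicity checked in parallel by SRB total-protein staining.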

Read-out in assay [17]: Human Leukocyte Antigen - DR isotype (HLADR), HLA-DRA (gene 3122)
The experiment in a line: BSK_BE3C_HLADR: BioMAP Diversity Plus: BE3C Assay for Human Leukocyte Antigen - DR isotype (HLADR) Biomarker Activity (AID 2283032). To be noted: primary human bronchial epithelial cells; actives raise or lower the signal. The method, boiled down: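 ELISA read-out of HLA-DR on human lung bronchial epithelial primary cells, measured 24 h post-dosing. Both increases and decreases were scored relative to DMSO vehicle.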

A short description of assay [18]: BSK_3C_SRB: Viability Assessment in the BioMAP Diversity Plus: 3C Assay (AID 2283023).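 Also: fitted both ways against DMSO so a hit may be signal rise or drop.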 The conditions noted are these: primary human endothelial cells (HUVEC). The method, boiled down: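 Human umbilical vein endothelial cells in the 3C system, treated 24 h. Total protein measured by 0.1% sulforhodamine B staining after 10% TCA fixation, read at 560 nm; bidirectional fit versus DMSO.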

Assay [19] can be described thus: BSK_4H_SRB: Viability Assessment in the BioMAP Diversity Plus: 4H Assay (AID 2283027).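 Also: cells exposed to compound for 24 h before staining.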 To be noted: primary human endothelial cells (HUVEC). The method, boiled down:
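Human umbilical vein endothelial cells were dosed with chemical and, after 24 h, fixed with 10% TCA, stained with 0.1% sulforhodamine B, and read at 560 nm to give total protein as a cytotoxicity measure. Bidirectional fitting relative to DMSO control.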

Sequence of human Vitamin D Receptor (VDR), VDR (gene 7421) (P11473 whole entry, looked up, the tested form may be a part): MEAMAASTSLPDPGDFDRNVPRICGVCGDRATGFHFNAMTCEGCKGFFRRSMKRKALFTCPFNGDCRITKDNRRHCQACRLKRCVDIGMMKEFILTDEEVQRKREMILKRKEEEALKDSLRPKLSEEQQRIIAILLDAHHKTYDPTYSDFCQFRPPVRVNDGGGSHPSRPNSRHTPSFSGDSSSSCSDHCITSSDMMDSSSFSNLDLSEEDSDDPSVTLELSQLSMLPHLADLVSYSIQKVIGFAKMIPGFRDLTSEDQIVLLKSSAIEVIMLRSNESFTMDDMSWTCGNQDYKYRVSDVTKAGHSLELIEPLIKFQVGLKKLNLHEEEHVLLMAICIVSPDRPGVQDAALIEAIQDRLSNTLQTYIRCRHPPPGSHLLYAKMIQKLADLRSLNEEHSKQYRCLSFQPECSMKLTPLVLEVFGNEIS
Sequence of E-selectin (Homo sapiens) (P16581 whole entry, looked up): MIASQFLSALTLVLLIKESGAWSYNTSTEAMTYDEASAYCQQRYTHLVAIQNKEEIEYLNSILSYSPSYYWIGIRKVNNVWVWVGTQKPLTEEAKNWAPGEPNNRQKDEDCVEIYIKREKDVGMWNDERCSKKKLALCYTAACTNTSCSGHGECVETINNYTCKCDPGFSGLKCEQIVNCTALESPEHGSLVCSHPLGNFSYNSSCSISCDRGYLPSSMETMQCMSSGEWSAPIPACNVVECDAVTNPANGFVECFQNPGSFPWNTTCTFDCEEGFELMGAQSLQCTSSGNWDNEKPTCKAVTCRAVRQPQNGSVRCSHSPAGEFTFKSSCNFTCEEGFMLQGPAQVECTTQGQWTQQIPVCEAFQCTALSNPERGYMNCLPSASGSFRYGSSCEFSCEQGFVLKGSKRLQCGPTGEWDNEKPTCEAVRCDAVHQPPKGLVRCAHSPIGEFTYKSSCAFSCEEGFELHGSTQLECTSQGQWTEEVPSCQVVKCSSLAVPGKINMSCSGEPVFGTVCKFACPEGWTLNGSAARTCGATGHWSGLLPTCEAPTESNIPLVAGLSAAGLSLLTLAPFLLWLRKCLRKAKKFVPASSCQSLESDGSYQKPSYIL

A word on the AC50: it is the concentration at which the activity in the assay is half-maximal. As for `Clc1ccc(Nc2nnc(Cc3ccncc3)c3ccccc23)cc1`, the outcome in [1], in assay [4], in [5], in [6], in assay [7] and in assay [8] was inactive. Moreover, the call in assay [9], in assay [10], in [11], in assay [12], in assay [13] and in [14] was inactive. In addition, the outcome in [15], in assay [16] and in [17] was inactive. Further, the AC50 in [2] was 2.36 µM (active); in [3], 1.67 µM (active).
Regarding `CN(CCO)S(=O)(=O)C(F)(F)C(F)(F)C(F)(F)C(F)(F)C(F)(F)C(F)(F)C(F)(F)C(F)(F)F`, the result in assay [1], in [2], in [3], in assay [4], in [5] and in assay [6] was inactive. The result in assay [7], in assay [8], in assay [18], in assay [10], in assay [12] and in [19] was inactive. The result in [13], in [14], in [15], in assay [16] and in assay [17] was inactive. Further, the concentration at half-maximal activity (AC50) is 1.63 µM (active) in assay [10] and 243 nM (active) in assay [12].
`CC(C)(C)C1CCCCC1O` (stereo unspecified): the compound was classed as inactive in [1].
Regarding `O=C(c1cc(O)c(O)c(O)c1)c1ccc(O)c(O)c1O`, the outcome in [1] and in assay [9] was inactive.
Regarding `CC(O)COc1ccccc1` (stereo unspecified), the outcome in assay [1] was inactive.
Consider `O=C(O)CN(CCCN(CC(=O)O)CC(=O)O)CC(=O)O`, for which the compound was classed as inactive in assay [1] and in [9].
For `CN(C)CCOC(c1ccccc1)c1ccccc1`, the call in assay [1], in assay [2], in [3], in assay [4], in [6] and in assay [7] was inactive. Further, the outcome in assay [8], in assay [18], in assay [10], in assay [11], in assay [13] and in assay [14] was inactive. Besides, the result in assay [16] and in [17] was inactive. Moreover, the values for the AC50 in assay [5], in assay [12] and in assay [15] were 351 nM (active), 3970 nM (active) and 2.27 µM (active), respectively.
Turning to `Cn1sccc1=O`, the call in [1] and in [9] was inactive.
